Experiment [1] concerns the target Tyrosine-protein kinase CSK (Homo sapiens) (UniProt P41240). To be noted: at 1 µM.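 Also: each value is an averaged inhibition reading.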
Experiment [2] has as its target T1, Discoidin domain-containing receptor 2 (Homo sapiens) (UniProt Q16832).
T1 sequence (whole entry): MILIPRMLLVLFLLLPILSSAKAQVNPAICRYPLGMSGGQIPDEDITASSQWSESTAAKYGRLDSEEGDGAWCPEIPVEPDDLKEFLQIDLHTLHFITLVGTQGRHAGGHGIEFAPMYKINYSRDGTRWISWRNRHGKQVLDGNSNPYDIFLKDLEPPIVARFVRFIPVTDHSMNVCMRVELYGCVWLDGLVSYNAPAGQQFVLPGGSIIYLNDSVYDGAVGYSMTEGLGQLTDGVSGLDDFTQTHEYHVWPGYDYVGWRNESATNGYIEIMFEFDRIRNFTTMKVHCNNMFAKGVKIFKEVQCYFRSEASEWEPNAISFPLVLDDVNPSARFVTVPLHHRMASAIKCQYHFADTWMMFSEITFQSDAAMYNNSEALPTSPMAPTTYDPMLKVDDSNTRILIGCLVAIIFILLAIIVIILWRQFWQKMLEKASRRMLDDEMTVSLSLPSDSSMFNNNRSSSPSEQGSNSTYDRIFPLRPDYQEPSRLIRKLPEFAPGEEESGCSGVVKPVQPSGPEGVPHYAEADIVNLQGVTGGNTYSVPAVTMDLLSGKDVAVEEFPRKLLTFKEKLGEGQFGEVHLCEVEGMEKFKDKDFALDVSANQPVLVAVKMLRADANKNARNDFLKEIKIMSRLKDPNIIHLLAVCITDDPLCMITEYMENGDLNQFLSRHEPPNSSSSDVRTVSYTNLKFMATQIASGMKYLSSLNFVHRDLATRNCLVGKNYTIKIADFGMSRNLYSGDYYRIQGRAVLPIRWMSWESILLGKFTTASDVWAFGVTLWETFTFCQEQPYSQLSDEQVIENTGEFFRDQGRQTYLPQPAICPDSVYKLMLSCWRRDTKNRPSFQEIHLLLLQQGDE
To be noted: at 0.1 µM.

Experiment [3] concerns the target T1, Discoidin domain-containing receptor 2 (Homo sapiens). To be noted: at 1 µM.
Experiment [4] concerns the target Epidermal growth factor receptor (Homo sapiens) (UniProt P00533). To be noted: at 0.1 µM.
For experiment [5] the target is unchanged. To be noted: at 1 µM.
Experiment [6] has as its system Epidermal growth factor receptor (Homo sapiens), P00533 [L858R]. To be noted: at 0.1 µM.
The test system is the same in experiment [7]. To be noted: at 1 µM.
Experiment [8] concerns Epidermal growth factor receptor (Homo sapiens), P00533 [L861Q]. To be noted: at 0.1 µM.
Experiment [9] has the same test system. To be noted: at 1 µM.
Experiment [10] deals with Epidermal growth factor receptor (Homo sapiens), P00533 [T790M]. To be noted: at 0.1 µM.
Epidermal growth factor receptor (Homo sapiens), P00533 [T790M], sequence (P00533 whole entry T790M): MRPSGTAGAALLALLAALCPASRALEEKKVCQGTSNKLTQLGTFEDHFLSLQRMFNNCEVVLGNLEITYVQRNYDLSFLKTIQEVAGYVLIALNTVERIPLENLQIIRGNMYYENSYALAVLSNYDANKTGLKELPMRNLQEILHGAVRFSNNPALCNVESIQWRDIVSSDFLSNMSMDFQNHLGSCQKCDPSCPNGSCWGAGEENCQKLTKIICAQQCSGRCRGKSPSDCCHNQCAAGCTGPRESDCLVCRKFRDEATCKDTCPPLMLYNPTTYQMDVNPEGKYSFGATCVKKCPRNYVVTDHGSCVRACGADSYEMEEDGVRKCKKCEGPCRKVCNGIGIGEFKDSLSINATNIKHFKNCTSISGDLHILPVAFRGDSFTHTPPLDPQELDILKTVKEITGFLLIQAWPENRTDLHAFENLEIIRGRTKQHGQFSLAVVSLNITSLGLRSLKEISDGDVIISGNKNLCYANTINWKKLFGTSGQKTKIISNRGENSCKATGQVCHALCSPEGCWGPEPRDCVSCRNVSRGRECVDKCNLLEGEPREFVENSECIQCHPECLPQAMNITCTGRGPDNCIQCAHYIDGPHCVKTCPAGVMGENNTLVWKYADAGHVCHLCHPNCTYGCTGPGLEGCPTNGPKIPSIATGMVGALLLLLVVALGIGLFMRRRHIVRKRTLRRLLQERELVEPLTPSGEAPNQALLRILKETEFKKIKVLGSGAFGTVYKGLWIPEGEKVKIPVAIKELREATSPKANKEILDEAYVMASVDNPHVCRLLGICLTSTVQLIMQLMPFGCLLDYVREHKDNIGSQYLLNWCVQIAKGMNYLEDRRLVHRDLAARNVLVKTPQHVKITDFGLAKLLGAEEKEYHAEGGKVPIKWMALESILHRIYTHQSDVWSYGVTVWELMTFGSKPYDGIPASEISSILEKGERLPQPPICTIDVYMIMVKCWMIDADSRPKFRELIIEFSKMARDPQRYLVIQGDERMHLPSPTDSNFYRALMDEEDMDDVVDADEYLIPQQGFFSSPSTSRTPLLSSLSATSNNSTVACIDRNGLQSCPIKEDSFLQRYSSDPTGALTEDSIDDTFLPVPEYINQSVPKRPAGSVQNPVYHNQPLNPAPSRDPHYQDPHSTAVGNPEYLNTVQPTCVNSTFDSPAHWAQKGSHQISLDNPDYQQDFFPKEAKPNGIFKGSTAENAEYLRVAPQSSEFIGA
Experiment [11] shares this test system. To be noted: at 1 µM.
Experiment [12] deals with Epidermal growth factor receptor (Homo sapiens), P00533 [L858R,T790M]. To be noted: at 0.1 µM.
Experiment [13] shares this test system. To be noted: at 1 µM.
Experiment [14] has as its target Ephrin type-A receptor 2 (Homo sapiens) (UniProt P29317). To be noted: at 0.1 µM.
The target is the same in experiment [15]. To be noted: at 1 µM.
For experiment [16], the target named is T2, Ephrin type-A receptor 3 (Homo sapiens) (UniProt P29320).
T2 sequence (whole entry): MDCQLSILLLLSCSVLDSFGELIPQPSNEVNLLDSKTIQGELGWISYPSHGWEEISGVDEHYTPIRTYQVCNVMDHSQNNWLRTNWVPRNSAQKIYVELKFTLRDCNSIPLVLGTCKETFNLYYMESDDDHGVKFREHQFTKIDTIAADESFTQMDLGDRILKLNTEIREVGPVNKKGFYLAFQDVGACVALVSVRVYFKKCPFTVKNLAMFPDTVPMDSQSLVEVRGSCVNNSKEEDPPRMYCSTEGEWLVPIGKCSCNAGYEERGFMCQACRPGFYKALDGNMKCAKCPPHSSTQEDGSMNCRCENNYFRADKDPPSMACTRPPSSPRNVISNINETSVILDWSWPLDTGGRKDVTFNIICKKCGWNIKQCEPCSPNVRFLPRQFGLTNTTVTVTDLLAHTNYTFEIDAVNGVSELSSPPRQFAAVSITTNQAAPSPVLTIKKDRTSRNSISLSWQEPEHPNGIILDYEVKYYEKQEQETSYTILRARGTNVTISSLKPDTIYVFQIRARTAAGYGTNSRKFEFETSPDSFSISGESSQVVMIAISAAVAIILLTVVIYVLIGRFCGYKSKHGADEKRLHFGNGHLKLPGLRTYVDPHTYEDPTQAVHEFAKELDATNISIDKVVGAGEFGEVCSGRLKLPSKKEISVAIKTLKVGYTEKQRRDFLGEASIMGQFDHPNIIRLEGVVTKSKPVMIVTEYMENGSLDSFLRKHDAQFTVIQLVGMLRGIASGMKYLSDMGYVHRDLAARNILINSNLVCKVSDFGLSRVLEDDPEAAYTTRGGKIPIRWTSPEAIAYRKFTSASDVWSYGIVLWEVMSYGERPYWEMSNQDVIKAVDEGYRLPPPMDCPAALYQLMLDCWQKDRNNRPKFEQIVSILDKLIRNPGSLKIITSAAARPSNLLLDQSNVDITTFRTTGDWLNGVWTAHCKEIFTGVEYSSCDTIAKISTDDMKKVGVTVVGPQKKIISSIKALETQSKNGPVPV
To be noted: at 0.1 µM.

Experiment [17] concerns the target T2, Ephrin type-A receptor 3 (Homo sapiens). To be noted: at 1 µM.
For experiment [18], the target named is Ephrin type-A receptor 4 (Homo sapiens) (UniProt P54764). To be noted: at 0.1 µM.
Ephrin type-A receptor 4 (Homo sapiens), sequence (P54764 whole entry): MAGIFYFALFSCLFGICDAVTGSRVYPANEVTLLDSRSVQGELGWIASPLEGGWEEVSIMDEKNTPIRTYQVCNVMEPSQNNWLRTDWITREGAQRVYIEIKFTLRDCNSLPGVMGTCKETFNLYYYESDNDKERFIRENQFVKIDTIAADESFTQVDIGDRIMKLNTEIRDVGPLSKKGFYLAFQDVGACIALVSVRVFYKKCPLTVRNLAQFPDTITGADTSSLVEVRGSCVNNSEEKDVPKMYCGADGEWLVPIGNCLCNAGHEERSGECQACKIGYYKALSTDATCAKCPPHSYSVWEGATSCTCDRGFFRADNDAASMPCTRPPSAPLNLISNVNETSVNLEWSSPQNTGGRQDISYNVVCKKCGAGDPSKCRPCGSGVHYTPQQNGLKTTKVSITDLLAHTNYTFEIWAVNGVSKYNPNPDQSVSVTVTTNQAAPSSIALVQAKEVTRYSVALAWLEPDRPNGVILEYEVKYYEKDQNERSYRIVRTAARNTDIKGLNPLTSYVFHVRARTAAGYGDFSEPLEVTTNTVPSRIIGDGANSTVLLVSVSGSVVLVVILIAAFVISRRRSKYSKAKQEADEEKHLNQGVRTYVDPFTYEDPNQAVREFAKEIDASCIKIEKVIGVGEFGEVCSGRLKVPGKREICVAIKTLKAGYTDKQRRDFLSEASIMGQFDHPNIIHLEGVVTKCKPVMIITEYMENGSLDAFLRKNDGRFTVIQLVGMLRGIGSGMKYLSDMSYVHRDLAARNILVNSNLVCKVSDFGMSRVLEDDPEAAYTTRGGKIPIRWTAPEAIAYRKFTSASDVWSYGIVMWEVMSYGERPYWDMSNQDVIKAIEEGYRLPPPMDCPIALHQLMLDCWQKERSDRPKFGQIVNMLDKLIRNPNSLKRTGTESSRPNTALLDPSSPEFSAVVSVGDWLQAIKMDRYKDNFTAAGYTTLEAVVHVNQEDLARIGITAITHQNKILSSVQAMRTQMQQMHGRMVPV
For experiment [19] the target is unchanged. To be noted: at 1 µM.
In experiment [20] the target is T3, Ephrin type-B receptor 2 (Homo sapiens) (UniProt P29323).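 Also: reported as mean inhibition of EPHB2, from the GSK PKIS dataset.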
T3 sequence (whole entry): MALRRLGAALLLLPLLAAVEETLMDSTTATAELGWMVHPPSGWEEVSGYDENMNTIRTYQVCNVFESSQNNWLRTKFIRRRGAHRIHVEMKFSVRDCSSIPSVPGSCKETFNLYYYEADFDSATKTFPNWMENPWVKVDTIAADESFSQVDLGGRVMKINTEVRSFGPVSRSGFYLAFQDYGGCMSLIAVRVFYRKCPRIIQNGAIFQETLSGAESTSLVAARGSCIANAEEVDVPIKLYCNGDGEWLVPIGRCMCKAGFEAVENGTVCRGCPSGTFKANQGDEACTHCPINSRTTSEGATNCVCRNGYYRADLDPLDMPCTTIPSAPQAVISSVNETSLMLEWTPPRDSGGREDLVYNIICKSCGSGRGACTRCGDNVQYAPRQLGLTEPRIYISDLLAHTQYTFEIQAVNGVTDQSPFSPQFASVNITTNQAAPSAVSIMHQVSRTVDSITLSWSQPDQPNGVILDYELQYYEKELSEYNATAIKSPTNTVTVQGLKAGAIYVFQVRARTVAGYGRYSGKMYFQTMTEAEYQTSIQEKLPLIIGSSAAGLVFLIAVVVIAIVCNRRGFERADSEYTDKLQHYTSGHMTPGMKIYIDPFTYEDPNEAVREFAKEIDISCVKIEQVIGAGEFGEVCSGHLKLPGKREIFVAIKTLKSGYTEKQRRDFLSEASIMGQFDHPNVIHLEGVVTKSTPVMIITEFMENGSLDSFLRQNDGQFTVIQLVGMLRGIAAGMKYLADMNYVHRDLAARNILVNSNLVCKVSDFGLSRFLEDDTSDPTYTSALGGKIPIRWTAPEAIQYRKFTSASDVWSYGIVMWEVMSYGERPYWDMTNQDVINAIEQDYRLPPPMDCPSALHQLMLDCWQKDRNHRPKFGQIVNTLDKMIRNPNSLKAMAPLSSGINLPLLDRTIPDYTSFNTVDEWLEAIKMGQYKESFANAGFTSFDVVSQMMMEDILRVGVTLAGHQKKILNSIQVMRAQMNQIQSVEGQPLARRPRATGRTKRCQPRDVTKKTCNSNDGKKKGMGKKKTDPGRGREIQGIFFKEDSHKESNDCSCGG
To be noted: at 0.1 µM.

Epidermal growth factor receptor (Homo sapiens), P00533 [L858R], sequence (P00533 whole entry L858R): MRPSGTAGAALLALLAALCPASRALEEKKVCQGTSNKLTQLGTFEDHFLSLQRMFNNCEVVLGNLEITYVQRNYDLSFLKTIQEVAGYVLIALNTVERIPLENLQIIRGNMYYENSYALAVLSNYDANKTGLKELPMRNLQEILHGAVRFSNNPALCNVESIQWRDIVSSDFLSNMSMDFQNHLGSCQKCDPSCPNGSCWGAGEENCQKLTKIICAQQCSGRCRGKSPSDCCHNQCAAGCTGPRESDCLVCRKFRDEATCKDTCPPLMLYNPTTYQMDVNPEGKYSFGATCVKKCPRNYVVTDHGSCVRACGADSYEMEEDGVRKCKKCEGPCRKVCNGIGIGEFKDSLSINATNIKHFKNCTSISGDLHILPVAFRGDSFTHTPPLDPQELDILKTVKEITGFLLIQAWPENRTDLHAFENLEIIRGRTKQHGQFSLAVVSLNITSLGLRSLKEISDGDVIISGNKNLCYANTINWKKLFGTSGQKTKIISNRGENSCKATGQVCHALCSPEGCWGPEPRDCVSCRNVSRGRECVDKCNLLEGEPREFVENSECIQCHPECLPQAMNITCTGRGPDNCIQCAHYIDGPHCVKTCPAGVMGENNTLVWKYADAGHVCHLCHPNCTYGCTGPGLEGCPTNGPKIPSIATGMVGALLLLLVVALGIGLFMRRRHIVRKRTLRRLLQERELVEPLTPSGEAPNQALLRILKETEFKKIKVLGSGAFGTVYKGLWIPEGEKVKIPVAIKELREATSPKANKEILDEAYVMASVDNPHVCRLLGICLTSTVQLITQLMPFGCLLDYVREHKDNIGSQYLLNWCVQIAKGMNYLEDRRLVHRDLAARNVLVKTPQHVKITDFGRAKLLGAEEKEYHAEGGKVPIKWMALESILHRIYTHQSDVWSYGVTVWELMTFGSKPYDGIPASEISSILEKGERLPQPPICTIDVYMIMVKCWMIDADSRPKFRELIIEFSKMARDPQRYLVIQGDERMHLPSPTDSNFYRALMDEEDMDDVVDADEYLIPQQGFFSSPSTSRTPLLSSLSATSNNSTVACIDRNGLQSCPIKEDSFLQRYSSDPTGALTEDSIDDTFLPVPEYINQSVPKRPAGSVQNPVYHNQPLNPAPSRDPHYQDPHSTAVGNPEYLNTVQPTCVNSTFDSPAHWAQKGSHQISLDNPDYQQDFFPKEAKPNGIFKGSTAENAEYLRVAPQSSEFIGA
Tyrosine-protein kinase CSK (Homo sapiens), sequence (P41240 2-450 limits assumed): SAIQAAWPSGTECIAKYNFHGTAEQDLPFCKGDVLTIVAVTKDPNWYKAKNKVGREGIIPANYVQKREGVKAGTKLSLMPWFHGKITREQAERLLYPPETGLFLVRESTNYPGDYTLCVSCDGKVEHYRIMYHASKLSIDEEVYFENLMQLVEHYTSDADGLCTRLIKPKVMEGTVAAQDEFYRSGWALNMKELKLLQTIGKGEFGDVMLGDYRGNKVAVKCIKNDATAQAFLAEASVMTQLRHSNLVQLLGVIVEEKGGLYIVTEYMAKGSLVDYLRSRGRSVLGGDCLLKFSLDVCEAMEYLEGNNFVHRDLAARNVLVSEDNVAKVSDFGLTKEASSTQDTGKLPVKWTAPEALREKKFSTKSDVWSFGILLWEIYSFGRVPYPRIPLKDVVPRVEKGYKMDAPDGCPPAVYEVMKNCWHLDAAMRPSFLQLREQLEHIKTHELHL
Epidermal growth factor receptor (Homo sapiens), sequence (P00533 whole entry): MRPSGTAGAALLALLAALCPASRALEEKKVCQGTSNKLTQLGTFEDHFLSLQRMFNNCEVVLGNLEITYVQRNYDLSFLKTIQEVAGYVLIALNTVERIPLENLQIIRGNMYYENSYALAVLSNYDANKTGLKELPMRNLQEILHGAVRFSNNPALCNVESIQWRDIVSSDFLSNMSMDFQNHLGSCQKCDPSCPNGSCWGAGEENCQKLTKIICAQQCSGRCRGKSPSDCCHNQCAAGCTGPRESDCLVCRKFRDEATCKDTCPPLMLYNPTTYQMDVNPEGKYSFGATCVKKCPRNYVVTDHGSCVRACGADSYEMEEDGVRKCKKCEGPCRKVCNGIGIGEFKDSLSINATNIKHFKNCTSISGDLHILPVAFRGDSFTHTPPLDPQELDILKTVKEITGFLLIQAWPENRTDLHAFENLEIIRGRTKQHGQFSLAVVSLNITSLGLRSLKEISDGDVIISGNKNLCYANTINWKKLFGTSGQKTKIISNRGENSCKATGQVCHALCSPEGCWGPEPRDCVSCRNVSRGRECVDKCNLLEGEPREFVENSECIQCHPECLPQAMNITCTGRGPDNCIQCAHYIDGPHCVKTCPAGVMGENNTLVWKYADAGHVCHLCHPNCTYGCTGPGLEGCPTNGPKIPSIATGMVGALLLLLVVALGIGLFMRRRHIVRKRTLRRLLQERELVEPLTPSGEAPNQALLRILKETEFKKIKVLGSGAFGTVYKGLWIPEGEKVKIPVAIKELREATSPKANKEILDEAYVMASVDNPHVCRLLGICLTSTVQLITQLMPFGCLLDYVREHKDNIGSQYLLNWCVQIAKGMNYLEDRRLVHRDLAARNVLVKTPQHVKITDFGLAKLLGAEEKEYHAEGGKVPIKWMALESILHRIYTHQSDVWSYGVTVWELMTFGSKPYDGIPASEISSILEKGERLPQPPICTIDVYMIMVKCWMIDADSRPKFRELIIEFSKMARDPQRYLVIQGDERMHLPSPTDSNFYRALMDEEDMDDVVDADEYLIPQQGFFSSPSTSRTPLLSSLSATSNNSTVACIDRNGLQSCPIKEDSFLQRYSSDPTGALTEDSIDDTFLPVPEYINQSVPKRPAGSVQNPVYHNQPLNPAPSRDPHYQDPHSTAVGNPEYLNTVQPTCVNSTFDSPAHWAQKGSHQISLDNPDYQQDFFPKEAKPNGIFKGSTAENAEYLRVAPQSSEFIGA

For `COc1ccc(-c2ccc3c(NC(=O)C4CC4)n[nH]c3n2)cc1`, the inhibition – broadly, the relative decrease from the control value, in per cent – was 4.87% in experiment [1]; 0.86% in [2]; 0.84% in experiment [3]; 0.14% in experiment [4]; 0.71% in experiment [5]; -1.64% in [6]. The inhibition in [7] is 3.91%; in experiment [8], -0.19%; in experiment [9], 2.45%; in experiment [10], -0.2%; in [11] it was 4.06%; in experiment [12] it was -0.83%. Moreover, the inhibition is 5.32% in experiment [13]; 0.96% in experiment [14]; 0.05% in experiment [15]; 2.4% in [16]; 3.41% in [17]; 6.38% in [18]. The inhibition is 10.4% in experiment [19] and 1.78% in [20].
On to `O=C(NCC1CC1)c1ccc(-c2cccc(C(=O)NC3CC3)c2)cc1`, for which the inhibition in experiment [1] was -3.57%; in experiment [2] it was 4.92%; in [3], 7.61%; in experiment [4], 1.39%; in experiment [5], 0.85%; in experiment [6] it was 2.42%. The inhibition in experiment [7] is -2.6%; in [8], -0.16%; in experiment [9], -2.26%; in experiment [10], 0.88%; in [11] it was -1.31%; in experiment [12] it was -1.91%. Also, the inhibition in experiment [13] turned out to be 3.8%; in [14], 2.47%; in [15], 1.67%; in [16], 2.75%; in experiment [17] it was 4.67%; in experiment [18], 4.89%. Further, the inhibition is -0.51% in experiment [19] and 6.78% in experiment [20].
For the compound `Cc1ccc(C(=O)NC(C)C)cc1-c1ccc(C(=O)NCC2CC2)cc1`, the inhibition in experiment [2] is -0.36%; in [3], 0.09%; in experiment [4] it was 0.3%; in experiment [5], 1.34%; in [6], -1.62%; in experiment [7], -1.21%. The inhibition is -0.86% in [8]; -2.64% in [9]; -0.77% in [10]; -3.61% in experiment [11]; -2.78% in experiment [12]; -0.98% in experiment [13]. Further, the inhibition is -1.78% in experiment [14]; -2.07% in experiment [15]; -7.27% in [16]; -6.99% in [17]; -6.17% in experiment [18]; -6.72% in [19]. Further, in experiment [20], the inhibition was -9.67%.
For the compound `COc1cccc(/C=N/Nc2ncnc3c2cnn3-c2cccc(OC)c2)c1`, the inhibition in [1] came out at 3.91%; in experiment [2] it was 1.34%; in experiment [3] it was 2.5%; in experiment [4], 1.31%; in experiment [5], 2.97%; in experiment [6], 2.05%. Moreover, the inhibition in experiment [7] was determined as 8.79%; in experiment [8], 1.95%; in experiment [9], 4.05%; in [10], 0.54%; in experiment [11], 2.12%; in experiment [12], 2.14%. Moreover, the inhibition was 2.04% in experiment [13]; -1.3% in experiment [14]; -1.94% in experiment [15]; 1.72% in [16]; 3.83% in [17]; 6.9% in experiment [18]. The inhibition came to 9.69% in [19] and 8.19% in experiment [20].
Regarding `O=C(Nc1ccc(Oc2ccc3[nH]c(NC(=O)c4ccccc4)nc3c2)cc1)Nc1cc(C(F)(F)F)ccc1F`, the inhibition in experiment [1] was 11.7%; in experiment [2], 24.4%; in [3], 78.7%; in experiment [4], -0.35%; in experiment [5] it was 1.11%; in [6] it was 7.18%. Also, the inhibition in experiment [7] was found to be 6.93%; in experiment [8], 2.47%; in [9] it was 3.54%; in [10] it was 2.22%; in experiment [11], 5.49%; in [12] it was 1.07%. Besides, the inhibition was 2.34% in experiment [13]; 2.75% in [14]; 26% in experiment [15]; 4.22% in experiment [16]; 8.94% in experiment [17]; 13.4% in [18]. Also, the inhibition in [19] amounted to 64.2%; in experiment [20] it was 13.7%.
Turning to `COc1cc(Nc2ncc(-c3ccccc3)o2)cc(OC)c1OC`, the inhibition in experiment [1] was -0.86%; in [2], 0.74%; in experiment [3], 8.58%; in experiment [4], 6.02%; in experiment [5], 13.8%; in [6], -1.09%. The inhibition in experiment [7] was -0.27%; in experiment [8], 0.27%; in experiment [9], 0.17%; in experiment [10], 0.05%; in experiment [11], 1.16%; in experiment [12], -0.28%. Moreover, the inhibition was -0.54% in experiment [13]; -3.3% in experiment [14]; -1.26% in [15]; -6.76% in experiment [16]; -5.8% in experiment [17]; -7.25% in experiment [18]. In addition, the inhibition in [19] is 1.47%; in experiment [20], -1.44%.
Take `CCS(=O)(=O)c1ccc(OC)c(Nc2ncc(-c3cccc(-c4ccccc4F)c3)o2)c1`: the inhibition in [1] came to 4.82%; in experiment [2] it was 4.99%; in experiment [3] it was 30.8%; in [4], 4.07%; in [5], 23.3%; in experiment [6], 14.1%. In addition, the inhibition in experiment [7] is 62.1%; in [8], 4.78%; in experiment [9], 24.4%; in experiment [10], -1.94%; in experiment [11] it was 0.84%; in [12], 3.32%. The inhibition in experiment [13] is 5.25%; in experiment [14], -1.44%; in experiment [15], -0.56%; in [16], -1.38%; in experiment [17] it was 4.18%; in [18], 2.37%. For the same compound, the inhibition in experiment [19] came out at 2.94%; in [20], 5.91%.
